# Structures can show the parent of a compound that is named as a salt.
# Experiments:
# [1] = tested on: Vero E6 infected with SARS-CoV-2; assay: morphology score (similarity to uninfected cells); higher = more like uninfected cells; details: 24 h
# [2] = tested on: Vero E6 infected with SARS-CoV-2; assay: SARS-CoV-2 infection rate relative to infected DMSO; higher = more infection, active = 60 or less; details: 24 h
Structure (SMILES),morphology score [1],SARS-CoV-2 infection rate [2]
CN(C[C@@H]1COCCO1)S(=O)(=O)Nc1ccc2ccc3ncc(-c4cnn(C)c4)cc3c(=O)c2c1 (0.833333 µM),0.0936,111% (inactive)
CC[C@H](CO)Nc1nc(Nc2cccc(-c3ccccn3)c2)c2ncn(C(C)C)c2n1 (10 µM),-0.214,116% (inactive)
C[C@H]1CC[C@H](n2c3cnccc3c3cnc(Nc4ccc5c(n4)CCN(C(=O)CO)C5)nc32)CC1 (10 µM),0.0031,110% (inactive)
NC(=O)OCC(O)COc1ccc(Cl)cc1 (centres undefined) [chlorphensin-carbamate] (10 µM),-0.0129,112% (inactive)
CCCCc1oc2ccc(NS(C)(=O)=O)cc2c1C(=O)c1ccc(OCCCN(CCCC)CCCC)cc1 [dronedarone] (0.833333 µM),-0.0676,116% (inactive)
CCn1c(-c2nonc2N)nc2cncc(CNC3CCNCC3)c21 (10 µM),0.371,106% (inactive)
Cc1onc(O)c1C[C@@H](N)C(=O)O (racemic) (10 µM),0.0374,104% (inactive)
O=C1c2ccccc2C(=O)C1c1ccccc1 [phenindione] (10 µM),-0.000221,106% (inactive)
COc1ccc(S(=O)(=O)Nc2cc(Cl)cc(Cl)c2OC)cc1N1CCNCC1 (10 µM),0.132,97.5% (inactive)
CCCCc1nc(C)c(CC(=S)N(C)C)c(=O)n1Cc1ccc(-c2ccccc2-c2nnn[nH]2)cc1 [fimasartan] (10 µM),0.0951,112% (inactive)
COc1ccc(C(=O)c2c(C)n(CCN3CCOCC3)c3ccccc23)cc1 [pravadoline] (10 µM),0.0547,106% (inactive)
Cc1cc(SCc2sc(-c3ccc(C(F)(F)F)c(F)c3)nc2C)ccc1OCC(=O)O (10 µM),0.143,99.5% (inactive)
CCCS(=O)(=O)Nc1ccc(F)c(C(=O)c2c[nH]c3ncc(-c4ccc(Cl)cc4)cc23)c1F [vemurafenib] (10 µM),0.25,85.5% (inactive)
CC(=O)C1=C(O)C=C2Oc3c(C(C)=O)c(O)c(C)c(O)c3C2(C)C1=O (stereo not drawn) [usniacin-(+)] (10 µM),0.117,108% (inactive)
COC(=O)[C@@]12OC[C@]34[C@H]([C@@H](O)[C@@H]1O)[C@@]1(C)CC(=O)C(O)=C(C)[C@@H]1C[C@H]3OC(=O)[C@H](OC(=O)/C=C(\C)C(C)C)[C@@H]24 [bruceantin] (0.833333 µM),-0.0265,109% (inactive)
Cn1c(NC[C@@H](N)Cc2ccccc2)nc(-c2ccncc2)c(-c2ccc3ccccc3c2)c1=O (10 µM),0.653,35% (active)
COC(=O)C1=C(C)NC(C)=C(C(=O)OCCN(C)Cc2ccccc2)C1c1cccc([N+](=O)[O-])c1 (centres undefined) [nicardipine] (10 µM),0.0181,103% (inactive)
CCC(C)(Oc1ccc(C2(c3ccc(OC(C)(CC)C(=O)O)cc3)CCCCC2)cc1)C(=O)O (centres undefined) [clinofibrate] (10 µM),0.0154,112% (inactive)
CC(C)=CCC[C@](C)(O[C@@H]1O[C@H](CO)[C@@H](O)[C@H](O)[C@H]1O)[C@H]1CC[C@]2(C)[C@@H]1[C@H](O)C[C@@H]1[C@@]3(C)CC[C@H](O[C@@H]4O[C@H](CO)[C@@H](O)[C@H](O)[C@H]4O[C@@H]4O[C@H](CO)[C@@H](O)[C@H](O)[C@H]4O)C(C)(C)[C@@H]3CC[C@]12C [ginsenoside-RD] (10 µM),0.0521,102% (inactive)

Structure (SMILES),morphology score [1],SARS-CoV-2 infection rate [2]
CC(C)(C)c1cc(NC(=O)Nc2ccc(-c3cn4c(n3)sc3cc(OCCN5CCOCC5)ccc34)cc2)no1 [quizartinib] (10 µM),0.177,97.5% (inactive)
CCOC(=O)NNc1nncc2ccccc12 [todralazine] (10 µM),0.0897,106% (inactive)
"C[C@@H](N)[C@@H](O)c1ccccc1 [1S,2R-phenylpropanolamine] (10 µM)",-0.131,114% (inactive)
CCC1(CC)C(=O)C=CNC1=O [pyrithyldione] (10 µM),-0.0471,107% (inactive)
C=CC(=O)Nc1cc(Nc2nccc(-c3cn(C)c4ccccc34)n2)c(OC)cc1N(C)CCN(C)C [osimertinib] (10 µM),-0.27,110% (inactive)
CN(C)C/C=C/C(=O)Nc1ccc(C(=O)Nc2cccc(Nc3ncc(Cl)c(-c4c[nH]c5ccccc45)n3)c2)cc1 (10 µM),-0.108,94% (inactive)
C=CCN1CC[C@]23c4c5ccc(O)c4O[C@H]2/C(=N/NC(=O)c2ccccc2)CC[C@@]3(O)[C@H]1C5 [naloxone-benzoylhydrazone] (10 µM),0.0722,110% (inactive)
O=C1c2c(O)ccc(O)c2C(=O)c2c(NCCNCCO)ccc(NCCNCCO)c21 [mitoxantrone] (0.833333 µM),-0.00869,108% (inactive)
C[C@H]1CN(C[C@H](Cc2ccccc2)C(=O)NCC(=O)O)CC[C@@]1(C)c1cccc(O)c1 [alvimopan] (10 µM),0.116,106% (inactive)
CCSC(=N)N [EIT-hydrobromide] (10 µM),-0.0504,102% (inactive)
CC(C)[N+](C)(CCC(C(N)=O)(c1ccccc1)c1ccccc1)C(C)C [isopropamide-iodide] (10 µM),0.192,100% (inactive)
Cc1cc(-c2ccc(CC(=O)Nc3ccc(-c4cccnc4)cc3)cc2)ccn1 (10 µM),0.392,75.5% (inactive)
Nc1nccc(Oc2ccc(NC(=O)c3c[nH]cc(-c4ccc(F)cc4)c3=O)cc2F)c1Cl [metatinib] (10 µM),0.551,102% (inactive)
Cc1ccc(C(=O)Nc2cccc(C(F)(F)F)c2)cc1Nc1nc(-c2cccnc2)nc2c1cnn2C (10 µM),-0.0613,74% (inactive)
O=C(NC(Cc1cc(=O)[nH]c2ccccc12)C(=O)O)c1ccc(Cl)cc1 (centres undefined) [rebamipide] (10 µM),0.0758,104% (inactive)
CC(C)c1cc(-c2n[nH]c(=O)n2-c2ccc3c(ccn3C)c2)c(O)cc1O [ganetespib] (0.833333 µM),0.0711,111% (inactive)
CCc1c(O)cc(O)c(C(=O)c2ccc(OCCN3CCOCC3)c(OC)c2)c1CC(=O)N(CCOC)CCOC (10 µM),-0.0338,102% (inactive)
CCCCCCC[N+](CC)(CC)CCCCc1ccc(Cl)cc1 [clofilium] (10 µM),0.0344,118% (inactive)
CC=C1C(=O)C[C@H]2[C@@H]3CCC4=CC(=O)CC[C@]4(C)[C@H]3CC[C@]12C (10 µM),0.0492,91% (inactive)

Structure (SMILES),morphology score [1],SARS-CoV-2 infection rate [2]
CO/N=C1\CN(c2nc3c(cc2F)c(=O)c(C(=O)O)cn3C2CC2)CC1CN (centres undefined) [gemifloxacin] (10 µM),0.163,91.5% (inactive)
CON(C)C(=O)N1N=C(c2cc(F)ccc2F)S[C@@]1(CCCN)c1ccccc1 [filanesib] (0.833333 µM),-0.306,99% (inactive)
NS(=O)(=O)c1ccc(-n2nc(C(F)(F)F)cc2-c2ccc(Cl)cc2)cc1 (10 µM),0.0527,106% (inactive)
CN1CCN(C(c2ccccc2)c2ccc(Cl)cc2)CC1 (centres undefined) [chlorcyclizine] (10 µM),0.134,102% (inactive)
O=C(O)CCCN1C(=O)c2cccc3cccc(c23)C1=O [isodibut] (10 µM),0.205,104% (inactive)
Cc1cc(C)c(S(=O)(=O)Nc2ccccc2C(F)(F)F)c(C)c1 (10 µM),-0.0872,113% (inactive)
CC1=C(/C=C/C(C)=C/C=C/C(C)=C/C(=O)Nc2ccc(O)cc2)C(C)(C)CCC1 [fenretinide] (10 µM),-0.442,116% (inactive)
CC(C)(C)C(=O)OCOP(=O)(COCCn1cnc2c(N)ncnc21)OCOC(=O)C(C)(C)C [adefovir-dipivoxil] (10 µM),-0.117,124% (inactive)
CCc1cc2cc(OC)c(OC)cc2c(Cc2ccccc2)n1 [moxaverine] (10 µM),0.495,86% (inactive)
COCCOc1ccc(N2CCN(CCn3ncc4c3nc(N)n3nc(-c5ccco5)nc43)CC2)cc1 [preladenant] (10 µM),0.0084,111% (inactive)
O=C(O)/C=C/c1ccc(Cn2ccnc2)cc1 [ozagrel] (10 µM),0.12,92% (inactive)
C[C@]12CC[C@H](O)C[C@H]1CC[C@@H]1[C@@H]2CC[C@]2(C)[C@@](O)(c3ccoc3)CC[C@]12O [rostafuroxine] (10 µM),-0.206,118% (inactive)
CC(C)=CCC[C@](C)(O)[C@H]1CC[C@]2(C)[C@@H]1[C@H](O)C[C@@H]1[C@@]3(C)CC[C@H](O)C(C)(C)[C@@H]3[C@@H](O)C[C@]12C [hemomex-s] (10 µM),0.173,104% (inactive)
CCC1(C)CC(=O)NC(=O)C1 [bemegride] (10 µM),0.0851,95.5% (inactive)
Nc1nnc(-c2cccc(Cl)c2Cl)c(N)n1 [lamotrigine] (10 µM),0.0194,110% (inactive)
O=c1[nH]cc(F)c(=O)[nH]1 [5-fluorouracil] (0.833333 µM),0.0377,102% (inactive)
COc1cccc(N(C)C(=S)Oc2ccc3c(c2)CCCC3)n1 [liranaftate] (10 µM),0.341,94% (inactive)
CC(=O)N[C@@H](CC(=O)O)C(=O)N[C@@H](CCC(=O)O)C(=O)O [spaglumic-acid] (10 µM),0.121,88.5% (inactive)
C[C@@H]1CN(CCCn2c3ccccc3c3ccccc32)C[C@H](C)N1 [rimcazole] (10 µM),0.623,19.5% (active)

# Source: the supplement of paper PMC13380429
